{"source": "the supplement of paper PMC12340641", "data": [{"target": "IKZF1 (dCK*-IKZF1 fusion in HEK293FT) (UniProt Q13422)", "sequence (Q13422 whole entry, looked up, the tested form may be a part)": "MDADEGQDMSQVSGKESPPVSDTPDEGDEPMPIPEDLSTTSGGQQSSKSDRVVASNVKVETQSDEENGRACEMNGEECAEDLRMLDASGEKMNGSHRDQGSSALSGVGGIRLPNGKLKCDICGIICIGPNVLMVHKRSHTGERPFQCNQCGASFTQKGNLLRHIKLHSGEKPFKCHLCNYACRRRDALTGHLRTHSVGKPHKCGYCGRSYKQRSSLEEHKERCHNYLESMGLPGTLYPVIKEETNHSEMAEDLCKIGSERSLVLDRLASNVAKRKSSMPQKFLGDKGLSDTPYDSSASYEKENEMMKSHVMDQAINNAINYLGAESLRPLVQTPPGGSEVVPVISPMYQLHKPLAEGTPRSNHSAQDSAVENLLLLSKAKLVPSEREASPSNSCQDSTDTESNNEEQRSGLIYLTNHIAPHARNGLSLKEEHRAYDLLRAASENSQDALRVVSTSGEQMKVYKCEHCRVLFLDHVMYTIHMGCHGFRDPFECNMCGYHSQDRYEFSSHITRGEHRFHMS", "assay": "inhibition of IKZF1 HTRF signal (DMSO = 0%, pomalidomide 10 uM = 100%); higher = lower IKZF1 protein level", "conditions": "compound concentration: 5 uM, overnight (~20 h)", "procedure,_shortened": "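Values are percent inhibition of IKZF1 signal, normalised plate by plate against vehicle and a reference degrader. HEK293FT cells stably expressing an IKZF1 fusion were seeded at 2000 per well in 384-well plates and exposed to 5 μM compound in single wells overnight at 37 °C. After 30 min lysis at room temperature, lysates were incubated overnight with a commercial HTRF total-IKZF1 antibody kit, and the background-subtracted 665/620 nm time-resolved FRET ratio was read. On each plate, vehicle was set at 0% and the reference degrader at 100%.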", "units": {"inhibition of IKZF1 HTRF signal": "%"}, "values": [{"compound": "ClC(C=C3)=C(Cl)C=[C@@]3[C@H]2C1=CC=CC=C1[C@H](NC)C2", "note": "[indatraline]", "inhibition of IKZF1 HTRF signal": 28.4}, {"compound": "O=c1[nH]c2ccccc2n1C1CCN(CCCC(c2ccc(F)cc2)c2ccc(F)cc2)CC1", "note": "[Pimozide]", "inhibition of IKZF1 HTRF signal": -27.8}, {"compound": "CC(C)C[C@H](NC(=O)[C@@H](O)[C@H](N)Cc1ccccc1)C(=O)NCCOCCOCCOCC(=O)O[C@H]1CC[C@H]2[C@@H]3CC[C@H]4CC(=O)CC[C@]4(C)[C@H]3CC[C@]12C.O=C(O)C(F)(F)F", "note": "[PROTAC AR Degrader-4 (TFA)]", "inhibition of IKZF1 HTRF signal": 16.9}, {"compound": "Oc1c(I)cc(I)cc1I", "inhibition of IKZF1 HTRF signal": 11}, {"compound": "c1ccc(CCCN2CCN(CCOC(c3ccccc3)c3ccccc3)CC2)cc1", "inhibition of IKZF1 HTRF signal": -28.8}, {"compound": "c1ccc2c(c1)Sc1ccccc1N2CC1CN2CCC1CC2", "note": "(centres undefined) [levomequitazine]", "inhibition of IKZF1 HTRF signal": 10.6}, {"compound": "C(=C\\c1ccccc1)/CN1CCN(CCOC(c2ccccc2)c2ccccc2)CC1", "inhibition of IKZF1 HTRF signal": -32.9}, {"compound": "C[C@H]1O[C@@H](O[C@H]2[C@@H](O)C[C@H](O[C@H]3[C@@H](O)C[C@H](O[C@H]4CC[C@@]5(C)[C@H](CC[C@@H]6[C@@H]5C[C@@H](O)[C@]5(C)C(c7coc(O)c7)CC[C@]65O)C4)O[C@@H]3C)O[C@@H]2C)C[C@H](O)[C@@H]1O", "note": "(some centres undefined) [Digoxin]", "inhibition of IKZF1 HTRF signal": 84.1}, {"compound": "O=c1[nH]c2ccccc2n1C1CCN(CCCC(c2ccc(F)cc2)c2ccc(F)cc2)CC1", "inhibition of IKZF1 HTRF signal": -18.9}, {"compound": "C=C1[C@@H](C)[C@H]2[C@H](Cc3ccccc3)NC(=O)[C@]23OC(=O)/C=C/[C@H](O)CCC[C@@H](C)C/C=C/[C@H]3[C@@H]1O", "note": "[Cytochalasin B]", "inhibition of IKZF1 HTRF signal": 32.2}, {"compound": "C[C@]12CC[C@H](O)C[C@H]1CC[C@@H]1[C@@H]2C[C@@H](O)[C@]2(C)[C@@H](C3=CC(=O)OC3)CC[C@]12O", "note": "[Digoxigenin]", "inhibition of IKZF1 HTRF signal": 22.7}, {"compound": "Clc1ccc(N2CCN(Cc3c[nH]c4ncccc34)CC2)cc1", "inhibition of IKZF1 HTRF signal": -41.5}, {"compound": "COc1cc2cc(c1Cl)N(C)C(=O)C[C@H](OC(=O)C(C)C)[C@]1(C)O[C@H]1[C@H](C)[C@@H]1C[C@@](O)(NC(=O)O1)[C@H](OC)/C=C/C=C(\\C)C2", "note": "[Ansamitocin P-3]", "inhibition of IKZF1 HTRF signal": -18.7}, {"compound": "COc1cc([C@@H]2c3cc4c(cc3[C@H](O)[C@H]3COC(=O)[C@H]23)OCO4)cc(OC)c1OC", "inhibition of IKZF1 HTRF signal": 50}, {"compound": "COC(=O)[C@@]12OC[C@]34[C@H]([C@@H](O)[C@@H]1O)[C@@]1(C)CC(=O)C(O)=C(C)[C@@H]1C[C@H]3OC(=O)[C@H](OC(=O)/C=C(\\C)C(C)C)[C@@H]24", "note": "[Bruceantin]", "inhibition of IKZF1 HTRF signal": 43.7}, {"compound": "CCCCCCC[n+]1ccc(-c2cc[n+](CCCCCCC)cc2)cc1", "inhibition of IKZF1 HTRF signal": -27.9}, {"compound": "C[C@]12CC[C@H](O)C[C@H]1CC[C@@H]1[C@@H]2CC[C@]2(C)[C@@H](C3=CC(=O)OC3)CC[C@]12O", "note": "[digitoxigenin]", "inhibition of IKZF1 HTRF signal": 40.7}, {"compound": "COc1cc2c(c(OC)c1OC)-c1ccc(OC)c(=O)cc1[C@@H](NC(C)=O)CC2", "inhibition of IKZF1 HTRF signal": -16.1}, {"compound": "Oc1cc(Cl)ccc1Oc1ccc(Cl)cc1Cl", "inhibition of IKZF1 HTRF signal": -23.1}, {"compound": "O=C(N/N=C/c1ccc([N+](=O)[O-])o1)c1cc([N+](=O)[O-])cc([N+](=O)[O-])c1O", "inhibition of IKZF1 HTRF signal": 2.89}, {"compound": "CC[C@@]1(O)C(=O)OCc2c1cc1n(c2=O)Cc2cc3ccccc3nc2-1", "note": "[camptothecin]", "inhibition of IKZF1 HTRF signal": -10.9}, {"compound": "COc1cc([C@@H]2c3cc4c(cc3[C@H](O)[C@H]3COC(=O)C23)OCO4)cc(OC)c1OC", "note": "(some centres undefined) [Podofilox]", "inhibition of IKZF1 HTRF signal": 49.2}, {"compound": "CC(=O)OC[C@]12CCC(C)=C[C@H]1O[C@@H]1[C@H](O)[C@@H](OC(C)=O)[C@@]2(C)[C@@]12CO2", "note": "[Diacetoxyscirpenol]", "inhibition of IKZF1 HTRF signal": 93.3}, {"compound": "O=c1n(Cl)c(=O)n(Cl)c(=O)n1Cl", "inhibition of IKZF1 HTRF signal": -9.26}, {"compound": "CCO[C@H]1O[C@@H]2O[C@@]3(C)CC[C@H]4[C@H](C)CC[C@@H]([C@H]1C)[C@@]24OO3", "note": "[Artemotil]", "inhibition of IKZF1 HTRF signal": 21.4}, {"compound": "C[C@]12CCC3C(CC[C@]4(O)C[C@@H](O)CC[C@]34C=O)[C@@]1(O)CCC2C1=CC(=O)OC1", "note": "(some centres undefined) [Strophantidin]", "inhibition of IKZF1 HTRF signal": 74.7}, {"compound": "c1ccc2c(c1)sc1ccccc12", "inhibition of IKZF1 HTRF signal": -33.1}, {"compound": "O=c1c2ccccc2[se]n1-c1ccccc1", "inhibition of IKZF1 HTRF signal": -37.8}, {"compound": "CO[C@H]1C[C@H](O[C@H]2CC[C@@]3(C)[C@H](CC[C@@H]4[C@@H]3CC[C@]3(C)[C@@H](C5=CC(=O)OC5)[C@@H](OC(C)=O)C[C@]43O)C2)O[C@@H](C)[C@@H]1O", "note": "[Oleandrin]", "inhibition of IKZF1 HTRF signal": 45.9}]}]}
